Consider 25 compounds from PubChem BioAssay (NCI).

Structures are written as SMILES. This is part of a sample that, as a whole, favours compounds with a hit. Of some 83,000 tested, about 20% had one in any assay.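 Single-concentration screen, 48 h exposure, 96-well plates. Endpoint: percent growth. Below 10 = active.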 Unmarked numbers belong to inactive results. Active and inactive are the calls of the source.

This assay deals with HL-60(TB) leukemia. Briefly: NCI-60 one-dose screen, 48 h (100 = growth as untreated, 0 = no growth, -100 = all killed). Conditions: 10 µM unless noted.
In the case of `Nc1c(C(=O)Nc2cccc3ccccc23)sc2nc3c(cc12)COCC3`, the growth was -4.22% (active).
The same measure for `CCN(CC)CCC(=O)c1cccc2ccccc12`: 102%; for `CCNCCCn1c2c(c3ccc(F)cc3c1=O)C(=O)c1cc(OC)cnc1-2`: -25.5% (active).
The same measure for `N#C/C(=C\c1ccc2c(c1)OCO2)n1nnc2cc(F)c(F)cc21`: 38.6%; for `CC(C)OC(=O)Nn1cnc2ccccc21`: 96.5%; for `O=C1NC(c2ccc(F)cc2)N=C2C(c3ccccc3)=NOC12` (stereo not given): 101%.
Under `COc1cc(-c2c3c(nc4c2c(C)nn4-c2ccccc2)-c2ccccc2C(=O)C3=O)cc(OC)c1OC` stands 68.8%; under `C=C1C(=O)O[C@H]2[C@H]1CC/C(COC(=O)c1cccnc1)=C\CC[C@@]1(C)O[C@@H]21`, 2.18% (active).
For the compound `CCCCCCCCOc1ccc(/C=N/Nc2cc(C)nc3ccc(Cl)cc23)cc1`, the growth is 13.5%.
The same measure for `CC(=O)C(CO)C(=O)Nc1ccccc1` (stereo not given): 100%; for `O=C(C[n+]1cccc2cc(Cl)ccc21)c1ccc2c(c1)CCCC2`: -28.3% (active); for `Nc1nc2ncc(CCNc3ccc(C(=O)NC(CCC(=O)O)C(=O)O)cc3)nc2c(=O)[nH]1` (stereo not given): 144%.
Consider `CCCCCCCCCCCC[N+]1(CCCCCCCCCCCC)CCCC(C)C1` (stereo not given), for which the growth was -79.5% (active).
Under `COCC(N)=O` stands 90%; under `N#CC1=C(Nc2ccccc2Cl)SC(c2ccccc2O)NC1=O` (stereo not given), 93.1%; under `CCCCCCC1N=C(N)N=C(N)N1c1cccc(Cl)c1` (stereo not given), 44.3%.
Consider `CCc1ccc(Nc2cc(C)nc3nc(C)nn23)cc1`, for which the growth is -54.6% (active).
Under `CC(=O)Nc1nc(C)c(C(=O)NNC=O)s1` stands 104%; under `C[C@@H](C(=O)NCCCC#Cc1cnc(Nc2ccc(C#N)cc2)nc1NC1CC1)N(C)C(=O)/C=C/CN(C)C`, 42.6%; under `O=C(CSc1nc2ccc([N+](=O)[O-])cc2[nH]1)Nc1ccc(F)cc1`, 71.6%.
For `O=C(CCl)N(C1CCCCC1)C1CCCCC1`, the growth was 104%.
In the case of `C=C1[C@@H](O)C[C@H]2C(C)(C)C[C@H](Cl)C[C@]2(C)[C@H]1C[C@H](O)[C@H]1CC(=O)NC1=O`, the growth is -26% (active).
Under `COc1ccc(Cl)c([N+](=O)[O-])c1` stands 98.6%; under `Cc1cc(O)ccc1C1=NN(c2ccc(S(N)(=O)=O)cc2)C(=O)CC1`, 4.22% (active).
Take `CC(C)(C#N)c1cc(F)cc(C(=O)Nc2cc(Nc3ncccc3-c3ncnc4nc[nH]c34)ccc2F)c1`: the growth is 13.9%.
